Screens as filed in PubChem BioAssay.
Sampled rows, rich in hits. Any-hit rate of the full collection: about 2%.
CCHF vOTU inh-1: blocks the CCHF virus ovarian tumor domain protease; CCHFV vOTU protease, Pep-AMC fluorescence; inhibition, % at 11.5 µM; 370,000 compounds, 0.55% hits; note: 0% = vehicle wells with enzyme and 100% = no enzyme wells
PrPC surface inh: inhibitors of human cell surface prion protein PrPC | P04156 | TR-FRET read-out | 370,000 compounds, 0.43% hits | inhibition, % at 13.8 µM; in the data active = inhibition above about 24%; note: 0% = median of the test wells and 100% = reference compound wells
Y pestis TopoI: Y. pestis Topo-I inhibition via cleavage products; 360,000 compounds, 0.064% hits; Y. pestis Topo-I cleavage product accumulation, plate reader; activity, % at 10 µM; in the data active = activity above about 50%, passing the limit was not always enough
PrP UTR inh: inhibition of PrP 5' UTR reporter expression | 340,000 compounds, 0.35% hits | inhibition, % (concentration not given with the values) | cell-based PrP 5' UTR mRNA reporter, plate reader | AID 488862; in the data active = inhibition above about 52%; note: 0 = median of the neutral control wells
BJeLR viability: BJeLR cell viability loss; inhibition, % (no concentration beside the values); 300,000 compounds, 0.17% hits; BJeLR (HRASV12) viability, CellTiter-Glo ATP luminescence, 48 h; AID 1554; in the data active = inhibition above about 50%
PfHsp40 rescue: restores yeast growth despite PfHsp40 toxicity | S. cerevisiae expressing PfHsp40, growth rescue, ATP luminescence | growth rescue, % at 12.5 µM | 340,000 compounds, 0.68% hits; in the data active = growth rescue above about 28%, passing the limit was not always enough;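 note: yeast W303a lacking pdr1 and pdr3 grown in galactose medium; growth measured after three days at 30 °C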
CCHF vOTU inh-2: CCHFV vOTU protease inhibition, confirmation | shares compounds with CCHF vOTU inh-1 | Recombinant CCHFV vOTU, Pep-AMC fluorescence | inhibition, % at 11.5 µM | 1,900 compounds, 17% hits
Active calls of the source: *; ? = inconclusive; / = no result shown. Cut-off read from the data, not from the text of the source, unless noted: active = inhibition above about 30%; inactive = the rest.

SMILES	CCHF vOTU inh-1	PrPC surface inh	Y pestis TopoI	PrP UTR inh	BJeLR viability	PfHsp40 rescue	CCHF vOTU inh-2
CC1=NN(c2ccccc2)C(=O)C1	86.9*	-8.2	-0.9	-1.8	9.0	0.1	-10.6
CCCCCCCCN1C(=O)[C@H](CC(=O)N2CCN(C(=O)C3CC3)CC2)C[C@@]2(C(=O)OC)CC(C)(C)CC=C12	30.6*	-1.7	/	/	/	/	18.9
COC(=O)[C@]12C[C@H](CC(=O)N3CCC(c4ccccc4)CC3)C(=O)N(CCc3ccc(OC)c(OC)c3)C1=C[C@H](COCc1ccccc1)O[C@@H]2C	1.4	-2.0	/	/	/	/	/
Cc1ccc(F)cc1-c1cc(C(=O)NCc2cc(C(F)(F)F)cc(C(F)(F)F)c2)[nH]n1	30.2*	7.8	-11.1	/	/	/	4.8
COc1ccc(S[C@]2(C(=O)N3CCOCC3)CC(=O)N(c3ccc(Cl)cc3)[C@@H]2c2ccc(OC)cc2)cc1	12.2	-5.1	/	/	/	/	/
COc1ccccc1/C=N/NC(=Nc1ccc(C)cc1)c1nc2ccccc2s1	/	/	/	/	-0.9	/	/
CC1(C)Cc2c(c(-c3ccco3)[nH]c(=O)c2C#N)CS1	31.9*	-0.9	-3.4	-6.7	9.0	-1.5	-5.7
O=S(=O)(c1ccc(Br)cc1Cl)N1CCN(CCO)CC1	0.7	-0.5	-5.9	-11.3	0.3	0.7	/
COc1ccc2[nH]c3c(c2c1)CCN[C@]31C(=O)N(Cc2cn(Cc3ccccc3)nn2)c2ccccc21	18.3	6.3	/	/	/	/	/
CCOc1ccc(/C(O)=C2\C(=O)C(=O)N(CCN(C)C)C2c2cccc(OC)c2OC)cc1Cl (stereo not given)	29.7*	-3.1	-10.9	-2.5	3.4	-1.3	-9.1
COc1ccc(S(=O)(=O)n2nc(OC(=O)c3ccc(C)cc3)cc2N)cc1	34.8*	-4.8	0.4	0.2	-4.6	-0.8	-6.8
COCCNC(=S)N(C)[C@H]1C[C@H]2c3[nH]c4c(-c5ccccc5)cccc4c3CCN2C[C@H]1[C@H](C)O	-11.4	-6.9	/	/	/	/	/
COc1ccc(/C=N/N=C2/NC(=O)C(CC(=O)O)S2)cc1OCc1ccc(Cl)cc1 (stereo not given)	30.9*	-3.5	11.4	-17.0	15.1	-0.4	-0.8
CC(C)(C)OC(=O)N(Cc1ccccc1)Cc1cccc(OCc2cccc(NC(=O)C3CC3)c2)c1	32.3*	12.8	46.4	-21.8	/	1.4	-11.0
O=C(CCCCCN1C(=O)C2C3C=CC(C3)C2C1=O)Nc1ccc2ncccc2c1 (stereo not given)	68.5*	9.4	/	/	/	/	18.4
COc1cc(CNCc2ccccc2)c(Br)cc1OC1CCCC1	30.7*	3.3	37.7	-37.9	-3.1	-0.5	-11.1
C[C@H]1CCC[C@@H](O)CCC/C=C/c2cc(O)cc(O)c2C(=O)O1	-8.4	-6.8	-4.6	3.4	-1.7	-0.2	/
COc1cc(/C=N/NC(=O)c2cc[n+]([O-])cc2)ccc1O	30.4*	-2.1	-16.2	-9.5	-11.1	0.1	-11.0
CCC(=O)OCCCN1CCC2(CCCCC2)C1=O	/	2.3	/	/	/	/	/
CCC(NC(=O)Nc1ccc(O)cc1)(C(F)(F)F)C(F)(F)F	62.6*	-13.2	-2.0	-29.5	/	0.6	3.0
C=CCOC(=O)c1cc(-c2ccc(/C=C3\C(=O)NC(=O)C(C#N)=C3C)o2)ccc1Cl	33.4*	8.2	-18.6	-38.8	/	?	27.6
CN1/C(=C\C=C2C(=O)NC(=O)NC2=O)C(C)(C)c2ccccc21	36.1*	-4.0	5.8	0.4	-2.5	-1.2	36.9*
CCCc1cc(=O)[nH]c(SCC(=O)Nc2cc(S(=O)(=O)N(CC)c3ccccc3)ccc2Cl)n1	35.5*	-8.2	19.0	-16.7	/	0.1	10.9
CCCCN(C)C(=O)c1ccc(Nc2nc(C(N)Cc3ccc(C(F)(F)F)cc3)cs2)nc1 (stereo not given)	32.2*	-19.8	0.7	/	/	/	-9.4
Cc1ccc(-n2ncc(Br)c(Br)c2=O)cc1	/	/	-0.2	-0.4	-9.0	3.7	/
SMILES	CCHF vOTU inh-1	PrPC surface inh	Y pestis TopoI	PrP UTR inh	BJeLR viability	PfHsp40 rescue	CCHF vOTU inh-2
CC(C)(C)C(=O)NC(=S)NNC(=O)c1sc2ccccc2c1Cl	/	/	5.6	-18.5	16.2	?	/
O=C1NC[C@H](CCCCN2C[C@H](Cc3ccc(O)cc3)N(CC3CCCCC3)C(=O)C2=O)N(CCC2CCCCC2)C1=O	15.2	23.2	/	/	/	/	/
CCC[C@H]1[C@@H](NC(=O)NCC)CC[C@@]23CCCN2C(=O)CCC[C@@H]13	/	7.0	/	/	/	/	/
COc1cc(OC)cc(-c2nc3ccccc3c(=O)n2OC(=O)c2ccc(Br)cc2)c1	10.4	8.0	12.8	5.3	3.9	0.4	/
O=[N+]([O-])c1cc(Cl)cc(/C=N/NC(=S)Nc2ccc(S(=O)(=O)N3CCOCC3)cc2)c1O	39.2*	-7.0	-9.9	-14.9	-7.0	449.3*	3.4
COc1ccc(/C=N/Nc2nnc(C)n2N)cc1OC(C)=O	93.0*	-3.9	-9.3	-16.7	-1.8	-0.7	-14.0
COc1ccc(F)cc1-c1cc(C(C)=O)c2n(c1=O)CCC2	-3.7	-2.6	/	/	/	/	/
CC1(C)CC2CC(C)(CN2C(=O)COC(=O)c2ccccc2C(F)(F)F)C1 (stereo not given)	33.3*	-5.6	21.9	-10.1	/	0.2	16.2
COc1ccc(/C=C/C(=O)N(C)CC(=O)Nc2cccc(F)c2)cc1S(=O)(=O)N1CCCCC1	5.7	3.1	9.7	-15.5	/	0.3	/
COc1ccc(N=Nc2ccc(N)nc2N)cc1	7.0	-11.8	-13.1	-60.1	-8.2	-0.1	/
CCCCNC(=O)NS(=O)(=O)c1ccc(NC(=O)CSc2nnc(-c3ccc(Cl)cc3)n2N)cc1	6.6	-4.7	/	/	/	/	/
COCc1[nH]nc2c1C(c1ccc(F)cc1)NC2=O (stereo not given)	-3.7	10.8	/	/	/	/	/
COC(=O)[C@@]12C[C@@H](CC(=O)NCCC(C)C)C(=O)N(CCc3ccc(OC)c(OC)c3)C1=CCC(C)(C)C2	29.8*	-6.1	/	/	/	/	1.9
COc1ccc2c(c1)CN1C(=O)N(C3CCCC3)S(=O)(=O)CC21 (stereo not given)	-2.3	-4.5	/	/	/	/	/
CC1CCN(c2ccc3nnc(CCC(=O)N4CCCCC4)n3n2)CC1	0.3	-0.2	9.8	0.5	4.4	0.9	/
O=C(c1ccc2c(c1)OCO2)[C@@H]1[C@@H]2C(=O)N(C3CCCCC3)C(=O)[C@@H]2C2c3ccccc3C=CN21 (stereo not given in full)	7.3	4.6	26.5	-9.4	10.7	-0.3	/
C[C@@H]1ON(C)[C@H]2C[C@H]3c4cc(N5CCN(C)CC5)ccc4CCN3C[C@@H]12	-7.4	1.6	/	/	/	/	/
CC1=C(C(=O)N(C)C)CC(CC(=O)NCc2cccc3ccccc23)C(=O)N1CCCN1CCCC1=O (stereo not given)	35.9*	-2.2	0.3	/	/	/	-21.9
